Test results as given in PubChem BioAssay (EPA / NIEHS).
Several values for one entry are separate records, joined by “and”; a condition that tells them apart may be missing. Equal values may be shown once. A structure can be active in one record and inactive in another. Activity calls are given as the source filed them. Rule for the calls: active = hit-call score of the fitted dose curve at least 0.9, where 1 is the maximum; inactive = score below 0.9.

Legend:
[1] = read-out: Collagen III, COL3A1 (gene 1281); assay: BSK_hDFCGF_CollagenIII: BioMAP Diversity Plus: hDFCGF Assay for Collagen III Biomarker Activity (AID 2283056); conditions: primary human foreskin fibroblasts; actives raise or lower the signal
Summary of the method: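 Response relative to DMSO, fitted in both directions, reflects ELISA-measured collagen III in human primary skin fibroblasts 24 h after compound addition.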

[2] = read-out: Epidermal growth factor receptor (EGFR), EGFR (gene 1956); assay: BSK_hDFCGF_EGFR: BioMAP Diversity Plus: hDFCGF Assay for Epidermal growth factor receptor (EGFR) Biomarker Activity (AID 2283057); conditions: primary human foreskin fibroblasts; actives raise or lower the signal
Summary of the method: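 ELISA readout of EGFR on human dermal fibroblasts (primary foreskin cells), 24 h post-dosing; bidirectional curve fit vs DMSO baseline, gain or loss of signal scored.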

[3] = read-out: Interleukin-8 (IL8), CXCL8 (gene 3576); assay: BSK_hDFCGF_IL8: BioMAP Diversity Plus: hDFCGF Assay for Interleukin-8 (IL8) Biomarker Activity (AID 2283058); conditions: primary human foreskin fibroblasts; actives raise or lower the signal
Summary of the method: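 Fibroblast monolayers (human foreskin, hDFCGF) received test chemical for 24 h before ELISA detection of IL-8; either increases or decreases relative to DMSO count as activity.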

[4] = BSK_hDFCGF_Proliferation: Cell Proliferation Assessment in the BioMAP Diversity Plus: hDFCGF Assay (AID 2283059); conditions: primary human foreskin fibroblasts;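 note: curves fitted for both rise and fall of signal versus DMSO baseline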
Summary of the method: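 Sub-confluent human foreskin fibroblast cultures receive test chemical […]. Relative cell number is quantified by sulforhodamine B staining (0.1%, after 10% TCA fixation) at 560 nm, with bidirectional fitting referenced to DMSO.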

[5] = read-out: Macrophage colony-stimulating factor (MCSF), CSF1 (gene 1435); assay: BSK_hDFCGF_MCSF: BioMAP Diversity Plus: hDFCGF Assay for Macrophage colony-stimulating factor (MCSF) Biomarker Activity (AID 2283060); conditions: primary human foreskin fibroblasts; actives raise or lower the signal
Summary of the method: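 fibroblasts (human foreskin, primary), 24 h post-dose; M-CSF by ELISA; bidirectional fit, DMSO = baseline.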

[6] = BSK_hDFCGF_SRB: Viability Assessment in the BioMAP Diversity Plus: hDFCGF Assay (AID 2283061); conditions: primary human foreskin fibroblasts;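 note: cells exposed to compound for 24 h before the read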
Summary of the method: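 SRB-based viability read on primary human skin fibroblasts at 24 h: TCA fixation, 0.1% dye, 560 nm. Gain or loss of signal is fitted against the DMSO negative control.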

[7] = read-out: TIMP metallopeptidase inhibitor 1 (TIMP1), TIMP1 (gene 7076); assay: BSK_hDFCGF_TIMP1: BioMAP Diversity Plus: hDFCGF Assay for TIMP metallopeptidase inhibitor 1 (TIMP1) Biomarker Activity (AID 2283062); conditions: primary human foreskin fibroblasts; actives raise or lower the signal
Summary of the method: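 Bidirectional curve fitting against DMSO baseline yielded this endpoint, based on ELISA detection of TIMP-1 in primary human foreskin fibroblasts exposed to compound for 24 h.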

[8] = read-out: Monokine induced gamma interferon (MIG), CXCL9 (gene 4283); assay: BSK_hDFCGF_MIG: BioMAP Diversity Plus: hDFCGF Assay for Monokine induced gamma interferon (MIG) Biomarker Activity (AID 2283063); conditions: primary human foreskin fibroblasts; actives raise or lower the signal
Summary of the method: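 Endpoint derived by bidirectional fitting relative to DMSO; MIG quantified via ELISA in primary human foreskin fibroblasts harvested 24 h after dosing.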

[9] = read-out: Matrix Metallopeptidase 1 (MMP1), MMP1 (gene 4312); assay: BSK_hDFCGF_MMP1: BioMAP Diversity Plus: hDFCGF Assay for Matrix Metallopeptidase 1 (MMP1) Biomarker Activity (AID 2283064); conditions: primary human foreskin fibroblasts; actives raise or lower the signal
Summary of the method: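 ELISA read-out of MMP1 from human foreskin fibroblasts (primary skin cells), 24 h post-dose. Gain or loss of signal was fitted bidirectionally versus DMSO negative control; cytotoxicity was checked by SRB in parallel cultures.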

[10] = read-out: Vascular cell adhesion molecule 1 (VCAM1), VCAM1 (gene 7412); assay: BSK_hDFCGF_VCAM1: BioMAP Diversity Plus: hDFCGF Assay for Vascular cell adhesion molecule 1 (VCAM1) Biomarker Activity (AID 2283065); conditions: primary human foreskin fibroblasts; actives raise or lower the signal;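 for AC50: VCAM-1 protein level quantified by ELISA after 24 h chemical exposure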
Summary of the method: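 Measured after 24 h chemical treatment of primary human skin fibroblasts, VCAM-1 was detected by ELISA and concentration-response analysed in both directions versus DMSO vehicle.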

Measured: AC50

CN(C)[C@@H]1C(=O)C(C(N)=O)=C(O)[C@@]2(O)C(=O)C3=C(O)c4c(O)cccc4[C@@](C)(O)[C@H]3C[C@@H]12
active: [4] 22.9 µM
inactive: all other assays above

CCOc1cccc(C2(N3CCN(c4ccccc4)CC3)CCC(C)CC2)c1 (centres undefined)
not listed: [10]
inactive: all other assays above

CCCCCCCCOC(=O)c1ccc(C(=O)OCCCCCCCC)c(C(=O)OCCCCCCCC)c1
inactive: all assays above

COC(=O)c1ccccc1N
not listed: [10]
inactive: all other assays above

CC(C)(C)C(O)(CCc1ccc(Cl)cc1)Cn1cncn1 (centres undefined)
active: [4] 0.299 µM
not listed: [10]
inactive: all other assays above

CC(C)N(Cc1ccccc1)C(=O)C(C)(C)C
not listed: [10]
inactive: all other assays above

CO[C@@H]1[C@H](OC(=O)NC(=O)CCl)CC[C@]2(CO2)[C@H]1[C@@]1(C)O[C@@H]1CC=C(C)C
active: [1] 2.63 µM | [2] 9.51 µM | [3] 11.5 µM | [4] 2.28 µM | [5] 6.58 µM | [6] 9.25 µM | [7] 5.82 µM | [8] 8.35 µM | [9] 11.6 µM

CNC(=O)Oc1cccc2c1OC(C)(C)C2
not listed: [6] | [10]
inactive: all other assays above

OCCOCCO
inactive: all assays above

CCCSC(=O)N(CCC)CCC
not listed: [10]
inactive: all other assays above

CCOC(=O)[C@]1(c2ccccc2)Oc2ccccc2[C@@H]1N
inactive: [2] | [9]
active: [1] 31.9 µM | [3] 32.2 µM | [4] 17.8 µM | [5] 28.4 µM | [6] 26.9 µM | [7] 30.2 µM

COP(=S)(OC)SCN1C(=O)c2ccccc2C1=O
not listed: [10]
inactive: all other assays above

CCC12COCN1COC2
inactive: all assays above

CCN(CC)CCO
not listed: [10]
inactive: all other assays above

N#CC(Br)Br
not listed: [10]
inactive: all other assays above

CCNS(=O)(=O)C(F)(F)C(F)(F)C(F)(F)C(F)(F)C(F)(F)C(F)(F)C(F)(F)C(F)(F)F
active: [1] 5.82 µM and 18.6 µM and 22 µM | [2] 31.3 µM and 48.5 µM | [3] 55.1 µM and 46.4 µM | [4] 17.5 µM and 14.4 µM and 19.4 µM | [5] 17 µM and 22.2 µM and 28.5 µM | [6] 28.8 µM and 44.8 µM and 47.8 µM | [7] 47.2 µM and 53.5 µM | [8] 19.3 µM and 28.3 µM and 36 µM | [9] 49.2 µM and 49.6 µM | [10] 5.73 µM and 13.5 µM
inactive: [2] | [3] | [7] | [9]

CC(C)COC(=O)c1ccccc1C(=O)OCC(C)C
active: [1] 23.9 µM | [5] 14.4 µM | [10] 20 µM
inactive: all other assays above

CCC[CH2][Sn]([Cl])([CH2]CCC)[CH2]CCC
active: [1] 0.316 µM | [3] 0.287 µM | [4] 0.148 µM | [5] 0.148 µM | [7] 0.148 µM | [8] 0.369 µM | [9] 0.271 µM
inactive: [2]

[Cl-].[Cl-].[Hg+2]
active: [1] 11.6 µM | [3] 13.6 µM | [4] 4.83 µM | [5] 10.7 µM | [6] 12.1 µM | [7] 13.5 µM | [8] 8.14 µM | [9] 11.8 µM | [10] 7.96 µM
inactive: [2]
